AmpC inh no detg = qHTS Inhibitors of AmpC Beta-Lactamase (assay without detergent); P00811; AmpC nitrocefin hydrolysis, absorbance 480 nm, 0.0001% Triton; Potency, µM (series often up to 57.1 µM), actives largely listed as inhibitors; actives 0.52% (n = 330,000); AID 485341, 2010; further: nearly all actives have a fitted effect of over 20% in size
Target sequence (P00811 whole entry, looked up): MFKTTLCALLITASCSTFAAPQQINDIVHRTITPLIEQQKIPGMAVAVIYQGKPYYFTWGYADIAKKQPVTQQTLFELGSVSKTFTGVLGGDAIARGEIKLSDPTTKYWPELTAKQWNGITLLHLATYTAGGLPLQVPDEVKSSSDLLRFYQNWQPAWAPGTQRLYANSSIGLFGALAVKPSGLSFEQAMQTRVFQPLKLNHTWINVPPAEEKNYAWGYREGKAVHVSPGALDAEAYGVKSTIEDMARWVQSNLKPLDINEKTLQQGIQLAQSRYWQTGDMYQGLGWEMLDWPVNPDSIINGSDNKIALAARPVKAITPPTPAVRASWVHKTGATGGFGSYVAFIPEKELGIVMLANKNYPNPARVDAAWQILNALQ
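AmpC (5.3 nM in the dispensed reagent) in 20 mM phosphate pH 7.0 with 0.01% (detergent screen) or 0.0001% Triton X-100 was preincubated with compounds for 15 min at room temperature. Nitrocefin was then added from an 800 uM solution, and hydrolysis was followed at 480 nm.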
LASV entry inh = qHTS for Inhibitors of binding or entry into cells for Lassa Virus; Lassa virus pseudotype entry inhibition, cell reporter; Potency, µM (highest dose often 37.9 µM), actives largely listed as inhibitors; actives 1.2% (n = 300,000); calls by dose curve; tested in HEK293 cells; further: nearly all actives have a fitted effect of over 50% in size
AMA1 RON2 block = qHTS for Inhibitors of AMA1-RON; Towards Development of Antimalarial Drug Lead: Primary Screen | Potency, µM (series often up to 58.2 µM), usual class: inhibitors | actives 0.2% (n = 360,000) | AlphaScreen AMA1-biotinylated RON2 peptide binding; further: nearly all actives have a fitted effect of over 45% in size
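AMA1 (3D7) with his tag at 25 nM final met compounds first, then biotinylated RON2 peptide at 25 nM; detection used donor plus acceptor beads, 10 µg/mL apiece, read by AlphaScreen after 30 min at room temperature.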
MARV entry inh = qHTS for inhibitors of binding or entry into cells for Marburg Virus. AID 540276, 2011. actives 1.8% (n = 300,000). Potency, µM (highest dose often 37.8 µM), usual class: inhibitors. Marburg virus pseudotyped entry inhibition, cell reporter; calls by dose curve; tested in HEK293 cells
AmpC detergent = qHTS Inhibitors of AmpC Beta-Lactamase (assay with detergent) | P00811 | AmpC hydrolysis of nitrocefin, absorbance 480 nm, 0.01% Triton | Potency, µM (doses to about 114 µM), actives largely listed as inhibitors | actives 0.041% (n = 370,000) | AID 485294, 2010; further: nearly all actives have a fitted effect of over 25% in size
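AmpC (5.3 nM in the dispensed reagent) in 20 mM phosphate pH 7.0 with 0.01% (detergent screen) or 0.0001% Triton X-100 was preincubated with compounds for 15 min at room temperature. Nitrocefin was then added from an 800 uM solution, and hydrolysis was followed at 480 nm.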
Numbers stand for hits; i = inactive; ? = inconclusive; nt = not tested or not shown; ! = not active in a repeat; [ ] = dose if it differs, or a comment. In the library only some 2.3% were active in any assay of this set; here they are far more common. Unless noted, the call rests on the fitted dose curve; in most records, active means well fitted curve in the direction sought with a large enough effect; inconclusive means small, poorly fitted or top-dose-only effect, or another doubt; inactive means no such curve, though single readings can be large; an effect the other way counts as inactive or inconclusive.

SMILES | AmpC inh no detg | LASV entry inh | AMA1 RON2 block | MARV entry inh | AmpC detergent
COc1ccc2cc(-c3ccccc3)c(=O)oc2c1 | i | 4.5µM | i | ? | i
Cc1ccc(NCCC(=O)c2ccccc2)cc1Cl | i | i | i | ? | i
COC(=O)C1=C(C)N(Cc2ccccc2)C(=NCc2ccc3c(c2)OCO3)NC1CCc1ccccc1 (configuration not stated) | nt | ? | nt | i | nt
COc1ccc(OC)c(CNc2ccc([N+](=O)[O-])cc2C)c1 | i | i | 12.6µM | i | i
COc1ccc2[nH]c3c(c2c1)CCN(C(=O)c1cccc(Cl)c1)C3c1ccc(F)cc1 (configuration not stated) | nt | ? | nt | 1µM | i
COc1ccc(OC)c(S(=O)(=O)N2CCN(c3c(C)cccc3C)CC2)c1 | 40µM | nt | i | nt | ?
Cc1ccc(-c2nc3ccccc3[nH]2)s1 | i | ? | i | 12.6µM | i
COc1ccc(N(CC(C)C)S(=O)(=O)c2nnc(NC(=O)c3cccs3)s2)cc1 | nt | i | nt | nt | i
COC(=O)c1ccc(-c2nc3ccccc3[nH]2)cc1 | i | 7.31µM | i | 1.84µM | ?
CCCOC(=O)c1cccc(Nc2nc(-c3cccnc3)nc3ccccc23)c1 | i | ? | i | 10µM | ?
CCNC(=S)N(CCc1c(C)[nH]c2ccc(Cl)cc12)Cc1ccco1 | i | 7.9µM | i | ? | i
O=[N+]([O-])c1ccc(CNCc2cc(Cl)ccc2O)cc1 | 3.2µM | nt | i | nt | i
CCN(CC)CCn1c(=N)n(CC(O)COc2ccccc2C)c2ccccc21 (configuration not stated) | nt | ? | nt | 3.2µM | i
CCOc1cc(CNC(C)(C)CO)cc(Br)c1OCc1ccc(Cl)cc1Cl | i | ? | i | 18µM | i
COCc1cc(C)nc2sc(C(=O)Nc3ccccc3O)c(N)c12 | nt | i | nt | ? | i
CC(C)(O)/C=C/C(=O)C(C)(O)C1C(O)CC2(C)C3CC=C4C(C=C(O)C(=O)C4(C)C)C3(C)C(=O)CC12C (configuration not stated) | nt | 0.32µM | i | 0.11µM | nt
Oc1cc2c(cc1O)[C@H]1c3ccccc3CNC1CC2 (some centres not stated) | nt | nt | nt | 15.8µM | nt
COc1ccc(N2CCN(c3nc4ccc(C)cc4n4nnnc34)CC2)cc1 | nt | i | nt | nt | i
C[n+]1c(-c2ccccc2)cc2c(=Cc3ccc([N+](=O)[O-])cc3)c3ccccc3n21 | nt | 10µM | ? | ? | nt
CCCCCOC(=O)C1=C(C)Nc2ncnn2C1c1cccs1 (configuration not stated) | i | 21µM | i | ? | i
C(=N\Nc1nc(-c2ccccc2)cs1)/c1ccco1 | i | ? | i | ? | i
Cn1c(C(=O)NCc2cccc(F)c2)cc2cc(S(=O)(=O)N3CCCCC3)ccc21 | nt | ? | nt | nt | i
CCCCS(=O)(=O)c1oc(-c2ccc(F)cc2)nc1S(=O)(=O)c1ccccc1 | nt | ? | nt | ? | i
COc1cc(C2C(C#N)=C(N)Oc3c2ccc2ccccc32)ccc1OCC(=O)Nc1cccc(C)c1 (configuration not stated) | ? | 10µM | i | ? | i
COCC(C)N1C(=O)Cc2c1nc(N)c1c(N)nc(N3CCN(c4ccccc4F)CC3)c(C#N)c21 (configuration not stated) | i | ? | i | 16.4µM | i
SMILES | AmpC inh no detg | LASV entry inh | AMA1 RON2 block | MARV entry inh | AmpC detergent
C=C(C)CCCN1C=C(C(=O)OCC)C(c2ccccc2)NC1=O (configuration not stated) | nt | ? | nt | i | nt
Cc1ccccc1NC(=O)c1cccc(S(=O)(=O)Nc2cccc(C(=O)O)c2)c1 | i | i | i | i | ?
CCCN1C=CC(=C2C(=O)c3ccccc3C2=O)C=C1 | i | 0.206µM | i | 0.206µM | i
CCCc1cnc2c(c1SCC(=O)N1CCC(C)CC1)c(=O)n(C)c(=O)n2C | nt | i | nt | nt | i
COc1ccc(NC(=O)CS(=O)(=O)Cc2nc(-c3ccc(C)cc3)oc2C)cc1 | i | i | i | i | i
O=C(C1=C(O)C(=O)N(CCCN2CCOCC2)[C@H]1c1ccccn1)c1cc2ccccc2o1 | nt | nt | nt | i | nt
CC12C=C(C=CCCc3ccco3)C(C)(C1)C(CCc1ccco1)CC2=O (configuration not stated) | nt | nt | nt | i | nt
CC1=C(c2ccc(F)cc2)S(=O)(=O)N=C1N1CCC(C(=O)NCCc2cccc(C)c2)CC1 | nt | i | nt | nt | i
CC(C)(C)NC(=O)C(c1ccc(O)cc1)N(C(=O)CCC(=O)Nc1nccs1)c1ccc(F)cc1 (configuration not stated) | i | ? | i | 2.24µM | i
CCOC(=O)CSc1nc2cc3c(cc2c(=O)n1CCCC(=O)NCCc1ccc(OC)c(OC)c1)OCO3 | nt | ? | nt | nt | i
NS(=O)(=O)c1cccc(NC(=O)CSc2nn(-c3ccccc3)c(=S)s2)c1 | i | ? | i | ? | ?
CCN(CC)c1ccc(-c2nc(-c3ccco3)no2)cc1[N+](=O)[O-] | nt | i | nt | ? | i
CC(=O)Nc1ccc(C(=O)NCCc2ccccc2)cc1 | i | ? | i | i | i
COc1ccc(NC(=O)c2cnc[nH]2)cc1 | nt | i | nt | ? | i
CCc1ccc(NC(=O)CC2C(=O)N(c3cccc(C)c3)C(=O)N2Cc2cccc(OC)c2)cc1 (configuration not stated) | nt | ? | nt | nt | i
COc1ccccc1Cc1nc2ccccc2nc1SCC(=O)NCc1ccccc1Cl | nt | i | nt | nt | i
CC[C@H]1SC2=NC(C)=C(C(=O)OCCOC)[C@@H](c3ccc(C(=O)OC)cc3)N2C1=O | nt | nt | nt | i | nt
Cn1cc(Cl)nc1[C@@H](O)c1ccccc1 | nt | nt | nt | i | nt
CC(C1CC1)N(Cc1ccccc1)C(=O)NC(=O)c1ccc(F)cc1 (configuration not stated) | i | 11.2µM | i | i | ?
CCc1nnc(NC(=O)CSc2ncnc3c2oc2ccccc23)s1 | i | nt | i | nt | i
Oc1cc(O)cc(/C=C/c2ccc(O)c(O)c2)c1 | i | 4.1µM | 7.1µM | ? | i
O=c1c2ccccc2nc(/C=C/c2ccc(O)cc2)n1CCc1ccccc1 | i | 9.2µM | i | ? | i
CCCCn1cc(S(=O)(=O)c2ccc(C)c(C)c2)c(=O)c2cc(F)c(N(CC)CC)cc21 | nt | ? | nt | nt | i
N#Cc1ccc2c(c1)C[C@]1(c3ccsc3)Oc3c(c(=O)oc4ccccc34)C2O1 | 5.01µM | nt | nt | nt | i[22.9 µM]
CCC(CC)C(=O)c1c[nH]c(C(=O)NCc2ccco2)c1 | i | ? | i | i | i
CCCCn1c(O)c(C(CC)=Nc2ccc3c(c2)CCC3)c(=O)[nH]c1=O | i | 1.3µM | i | i | ?
Cc1cc2c(c(=O)o1)C1O[C@](c3ccsc3)(Cc3cc(C#N)ccc31)O2 | i[11.4 µM] | nt | nt | nt | ?
O=[N+]([O-])c1cccc(-c2csc(N/N=C/c3cccc(O)c3)n2)c1 | i | 7.94µM | i | ? | i
CCOC(=O)CCCCC(=O)c1[nH]c(=O)[nH]c1CSCCO | i | i | 7.52µM | i | i
Cc1ccc(NC(=O)CSc2nc(O)c(Cc3ccccc3)c(=O)n2-c2ccccc2)cc1 | 11µM | i | i | i | i

High-throughput results deposited in PubChem BioAssay by National Center for Advancing Translational Sciences (NCATS).
